Data taken from PubChem BioAssay (NCI).
The panel holds about 79,000 compounds, 15% with a hit somewhere; the sample as a whole holds those more often. A number with no mark means an inactive call. The source made the active and inactive calls. Rule as the data show it: active = growth inhibition above about 70%; inactive = the rest.

How the values were obtained:
[1] = NCI Yeast Anticancer Drug Screen. Data for the rad50 strain (AID 155);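 also: 0% = growth of vehicle-only cultures of the same strain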; conditions: S. cerevisiae rad50 strain growth inhibition; at 50.0 µM; active compounds read high
Method in brief: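 Compounds were tested on a yeast strain with an engineered DNA damage repair alteration; the reported value is growth inhibition normalised to vehicle treatment.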

[2] = NCI Yeast Anticancer Drug Screen. Data for the mec2-1 strain (AID 157); conditions: S. cerevisiae mec2-1 strain, at 50.0 µM, active compounds read high
Method in brief: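 Readout is yeast growth inhibition, normalised to vehicle-treated controls, in the mec2-1 strain exposed to compound.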

[3] = NCI Yeast Anticancer Drug Screen. Data for the sgs1 mgt1 strain (AID 161);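 also: 0% = growth of cultures given vehicle only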; conditions: S. cerevisiae sgs1 mgt1 strain, at 50.0 µM, active compounds read high
Method in brief: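 Yeast cells carrying a defined DNA-repair defect were exposed to test compounds. Growth inhibition was measured relative to vehicle-treated controls.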

[4] = NCI Yeast Anticancer Drug Screen. Data for the cln2 rad14 strain (AID 165);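 also: 0% = growth equal to vehicle treated cultures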; conditions: S. cerevisiae cln2 rad14 strain, at 50.0 µM, active compounds read high
Method in brief: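 Relative to vehicle controls, growth inhibition of compound-treated cln2 rad14 yeast was recorded.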

[5] = NCI Yeast Anticancer Drug Screen. Data for the bub3 strain (AID 167); conditions: S. cerevisiae bub3 mutant strain, at 50.0 µM, active compounds read high
Method in brief: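 Growth of a checkpoint-deficient yeast mutant is measured after compound exposure. Values represent inhibition relative to vehicle.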

[6] = NCI Yeast Anticancer Drug Screen. Data for the mlh1 rad18 strain (AID 175); conditions: S. cerevisiae mlh1 rad18 strain growth inhibition; at 50.0 µM; active compounds read high
Method in brief: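 Test agents were incubated with a yeast strain of defined genotype (DNA damage repair defect). Inhibition of growth was derived by comparison with vehicle-exposed cultures.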

Compound | growth inhibition [1] | growth inhibition [2] [%] | growth inhibition [3] | growth inhibition [4] [%] | growth inhibition [5] [%] | growth inhibition [6] [%]
COC(=O)C1CN(c2ccccc2)CCC1=O (stereo not drawn) | -28.9% | -31.8 | -0.55% | -35.7 | -10.3 | -12.7
Cc1c(CCCl)c(Cl)n2c(nc3ccccc32)c1C#N | 38.7% | 20.8 | 39.4% | 32.5 | 22.8 | 57.1
CCc1ccccc1NC(=O)C(=O)C(C(=O)c1ccc(OC)cc1)c1ccc(OC)cc1 (stereo not drawn) | 19% | 11.9 | 5.4% | 16.4 | 4.45 | 9.05
CC(=O)c1cccc(NC(=O)c2cccc(Cl)c2)c1 | -1.9% | -4.3 | 24.5% | -16.1 | 20.4 | 20.9
CNc1ccccc1C(N)=S | 5.9% | 2.5 | -2.95% | -26.1 | -5.55 | 11.8
O | 13.2% | 9.15 | 17% | 6.2 | -16.8 | -4
Nc1nc(-c2ccccc2)nc2nc[nH]c12 | 8.75% | -3.9 | -20.3% | -2.2 | 0.85 | 5.85
CCCCCCCC/C=C/CCCCCCCC(=O)OCC(C)(C)N1C(=O)CCC1=O | -11.2% | -20.4 | -12.6% | -11.2 | -3.45 | -7.3
O=C(Cn1c(=O)oc2ccc(C(=O)c3ccc(F)cc3)cc21)c1ccc([N+](=O)[O-])cc1 | -13.8% | -36 | -15.6% | -24.6 | -21.6 | -14.8
COc1ccc(CC(=O)OCC2CCCO2)cc1OC (stereo not drawn) | -8.5% | -1.25 | 9.9% | -20.6 | 5.6 | 4
Nc1ccc2cc(S(=O)(=O)O)cc(O)c2c1 | 28.8% | -4.55 | -34.5% | -85.8 | 6.85 | 15.2
CCCCCCCCN(C)/N=N/c1nc[nH]c1C(N)=O | 20.7% | -4.7 | 15.1% | 17.6 | 17.8 | 24.4
COc1ccc2c(c1)C(=O)C1CC(=O)CCC21 (stereo not drawn) | -6.45% | -10.4 | -8.9% | -21.8 | -30.6 | -8.9
Cc1nc2ccccc2c(=O)n1C(C)(C)CCl | 10.1% | 30.6 | 11.1% | -14.7 | 30.3 | 19.9
CCC(O)(C#CCl)CC | 11.6% | -10.9 | 10% | 10.2 | -29.1 | 11.1
O=C(O)c1ccccc1C(=O)OCc1ccccc1 | -0.15% | 16.1 | 6.25% | -11.2 | 8.25 | 11.9
OC1CCOc2ccccc21 (stereo not drawn) | -29.8% | 10.1 | -11.1% | 10.2 | -14.8 | -6.3
NC(N)=NC(N)=Nc1ccc(-c2ccc(N=C(N)N=C(N)N)cc2)cc1 | 0.85% | -0.3 | -0.7% | 6.15 | 7.9 | 13.6
CCNc1ccc(-c2ccc(NCC)cc2)cc1 | 31.6% | -14 | 26% | 3.2 | -1.45 | 36.9

Compound | growth inhibition [1] | growth inhibition [2] [%] | growth inhibition [3] | growth inhibition [4] [%] | growth inhibition [5] [%] | growth inhibition [6] [%]
COC(=O)/C=C1\CCC(C)O1 (stereo not drawn) | -1.35% | -26.6 | -27.7% | 8 | -19.2 | 16
Oc1ccc(Cl)cc1CN1CCOCC1 | 31.3% | 11.6 | 36.1% | 21.5 | 13.3 | 34.5
Nc1nc(N)c2nc(-c3ccc([N+](=O)[O-])cc3)c(=O)[nH]c2n1 | -9.75% | -8.5 | -2.05% | -11.3 | 29.2 | 14.7
N#C/C(N)=C(\C#N)N=CNc1ccc(N)cc1 | -32.8% | -31.1 | -22.2% | 23 | 1.4 | -10.9
C/C(=N\N=P(c1ccccc1)(c1ccccc1)c1ccccc1)C(C)(C)C | 8.35% | 10.2 | 1.75% | 11.9 | 4.5 | 31.7
CC(/C=C/C=C/C=C/C=C/C=C/C(O)=C1/C(=O)C(CCC(=O)O)N(C)C1=O)=C\C(C)C(OC1CC(O)C(O)C(C)O1)C(C)C (stereo not drawn) | -11.6% | -28.6 | -1.7% | 3.35 | -10.1 | -2.65
CCC(C)(C)c1ccc(OCCCCNC(=O)c2ccc3ccccc3c2O)c(C(C)(C)CC)c1 | -7.65% | 2.05 | -14.2% | -37.1 | -18.2 | 3.15
CCc1ccc2[nH]nc(CCC(=O)O)c(=O)c2c1 | -1.5% | -4.7 | -13.2% | -12.4 | -23.2 | -7.05
COc1ccc(C(=O)CC(C#N)c2ccc(OC)cc2)cc1 (stereo not drawn) | -6.5% | 3.25 | 0.55% | -21.2 | -4.75 | -1.35
C=CCSc1nc2ccc(NCn3c(=S)sc4ccccc43)cc2s1 | 71.7% (active) | 65.2 | 85.7% (active) | 47.1 | 41.9 | 56.7
C/C=C1\CN2CCc3c([nH]c4ccccc34)C2CC1CCO (stereo not drawn) | -16.8% | -10.9 | -5.4% | 12.7 | -26.7 | -24.9
CC(C)(C)c1ccc(O)c(Sc2cc(C(C)(C)C)ccc2O)c1 | 5.8% | -24.9 | 7.95% | -33.4 | 12.6 | -15.2
CNCc1ccccc1[N+](=O)[O-] | 6.75% | -3.95 | -3.9% | -9.95 | 3.7 | -0.3
CCOC(=O)Nc1nc(-c2ccccc2)c(C)s1 | -23.2% | -20.8 | -16.8% | -7.1 | -44.9 | -2.15
O=C1c2ccccc2N(Cc2cccc(F)c2)C2=NCCCC12 (stereo not drawn) | -4.2% | -39 | 14.2% | 0.35 | 8.3 | 0.35
CC1OC(C)(c2ccccc2)OC1C (stereo not drawn) | 18.1% | 13.8 | 27.1% | -26.5 | 32.7 | 41.7
CCOC(=O)NCC(C)(C)C | -2.4% | 10.9 | 6.5% | -0.65 | -7.9 | 35.4
CC(C)C(=O)Nc1cccc([N+](=O)[O-])c1 | -2.1% | -8.75 | 6.75% | -24.6 | -6.85 | -7.6
O=C1CCC(c2nc3ccccc3[nH]2)N1Cc1cccs1 (stereo not drawn) | -29.4% | -37.1 | -10.2% | -21.9 | -6.85 | -8.55
